Compounds with a hit are over-represented: about 8.9% of the library has one in this group of screens.
SW480 rerep: A quantitative high throughput screen for small molecules that induce DNA re-replication in SW480 colon adenocarcinoma cells | AID 624297, 2012 | SW480 DNA re-replication, Hoechst DNA content imaging, 48 h | hit rate 1.8% among 340,000 | Potency, µM (titrated, usually from 46.1 µM), hits mostly activators; further: nearly all actives have a fitted effect of over 55% in size
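Image-based read-out: total Hoechst fluorescence of nuclei (405 nm excitation, 500-530 nm emission), with hits raising the fraction of high-intensity nuclei. SW480 colon cells incubated 48 hr with compounds at 37 C.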
DRD3 antagonist: qHTS of D3 Dopamine Receptor Antagonist: qHTS. D(3) dopamine receptor (Homo sapiens), P35462. hit rate 2.5% among 360,000. D3R cells, DiscoveRx beta-arrestin luminescence, antagonist mode; stronger effect = lower value. max response, negative = inhibition, %; in the data active means max response below about -50%; inconclusive means no clear call, values can overlap the other calls
Target sequence (P35462 whole entry, looked up): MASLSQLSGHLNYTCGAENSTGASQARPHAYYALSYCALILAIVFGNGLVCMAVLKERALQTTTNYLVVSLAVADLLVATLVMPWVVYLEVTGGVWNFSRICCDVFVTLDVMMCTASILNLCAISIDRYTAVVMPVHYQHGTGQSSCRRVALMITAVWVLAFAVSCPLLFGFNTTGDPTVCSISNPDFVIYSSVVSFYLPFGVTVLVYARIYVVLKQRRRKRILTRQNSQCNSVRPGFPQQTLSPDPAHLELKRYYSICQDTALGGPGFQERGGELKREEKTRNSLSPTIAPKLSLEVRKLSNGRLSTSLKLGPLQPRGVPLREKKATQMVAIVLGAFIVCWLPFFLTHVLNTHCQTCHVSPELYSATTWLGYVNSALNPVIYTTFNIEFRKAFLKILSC
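Cells plated overnight at 1500 cells/well, then exposed to library compounds with dopamine controls for 90 minutes at 37 degrees C. DiscoveRx reagent added for 30–60 minutes at room temperature; luminescence read, quantitative HTS format.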
KB-3-1 tox: qHTS assay for MDR1-selective chemotherapeutics: Primary screen using the parental adenocarcinoma cell KB-3-1. Potency, µM (titrated, usually from 46.1 µM), actives largely listed as cytotoxic. AID 1347075, 2019. hit rate 1.4% among 400,000. KB-3-1 viability, CellTiter-Glo ATP luminescence, 72 h; further: nearly all actives have a fitted effect of over 60% in size
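Cells are dispensed, compounds pinned in, plates held at 37 °C for 72 h, then CellTiter-Glo is added and luminescence read after 10 minutes. Cell line: parental KB-3-1 in phenol-red-free DMEM, 10% FBS.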
KB-V1 cytotox: qHTS assay for MDR1-selective chemotherapeutics: Primary screen using the drug-selected MDR subline cells KB-V1 | KB-V1 MDR cells viability, CellTiter-Glo, 72 h | AID 1347076, 2019 | Potency, µM (doses to about 46.1 µM), actives largely listed as cytotoxic | hit rate 3.4% among 400,000; further: nearly all actives have a fitted effect of over 60% in size
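Readout: CellTiter-Glo luminescence, 10 min after addition. Cells: KB-V1 MDR subline, 72 h at 37 degrees C with compound. Analysis: corrected, normalized data fitted to concentration-effect curves.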
MCF10A rereplic: A quantitative high throughput screen for small molecules that induce DNA re-replication in MCF 10a normal breast cells; MCF 10A DNA re-replication, Hoechst nuclear intensity, 48 h; Potency, µM (doses to about 46.1 µM), hits mostly activators; hit rate 2.9% among 350,000; AID 624296, 2012; further: nearly all actives have a fitted effect of over 50% in size
D3 ag: qHTS of D3 Dopamine Receptor Agonist: qHTS. D(3) dopamine receptor (Homo sapiens), P35462. D3R DiscoveRx beta-arrestin cells, luminescence, 90 min. max activation, %. hit rate 0.58% among 410,000. AID 652048, 2013; in the data active means max activation above about 30%
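Agonist mode: compounds and dopamine controls were applied to plated cells for 90 min at 37 degrees C after an overnight attachment at 1500 cells/well. Luminescent read-out followed 30 - 60 minutes at room temperature with DiscoveRx detection reagent.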
Of the large screens only hits and unclear results are named; the others gave an inactive call. Unless noted, the call rests on the fitted dose curve; in most records, active means well fitted curve in the direction sought with a large enough effect; inconclusive means small, poorly fitted or top-dose-only effect, or another doubt; inactive means no such curve, though single readings can be large; an effect the other way counts as inactive or inconclusive.

S=Cc1ccc(/C=C/c2ccnc3ccccc23)cc1	KB-3-1 tox inconclusive (no result: SW480 rerep, DRD3 antagonist, MCF10A rereplic, D3 ag)
COc1ccc(NC(=O)C2CCCN(c3ncnc4c3nc3n4CCCCC3)C2)c(OC)c1 (stereo unspecified)	none (no result: SW480 rerep, DRD3 antagonist, MCF10A rereplic)
C#CCCOC(=O)N1C2=NC(C(=O)OC)=C(C(=O)OC)[C@@H]3N(C)c4ccccc4[C@]23C[C@H]1CO	none
c1ccc(OCCCN2CCCC2)cc1	DRD3 antagonist inconclusive
Cc1c(NC(=O)CC(O)(C(F)(F)F)C(F)(F)F)c(=O)n(-c2ccccc2)n1C	none
Cc1cc(C)c2c(c1)/C(=N/NC(=O)c1cc(C)oc1C)CCC2	SW480 rerep 2.9µM, MCF10A rereplic inconclusive
O=[N+]([O-])c1cc(Br)ccc1NS(=O)(=O)c1ccccc1	MCF10A rereplic inconclusive
O=C(CS(=O)(=O)c1cn(Cc2cccc(F)c2)c2ccccc12)N1CCOCC1	KB-V1 cytotox 23.1µM
COC(=O)c1sccc1S(=O)(=O)N(CC(=O)Nc1c(C)cccc1C)c1ccc(C)c(C)c1	none (no result: SW480 rerep, DRD3 antagonist, MCF10A rereplic)
CCC1(C)Cc2ccccc2-c2nc(-c3ccccc3)oc(=O)c21 (stereo unspecified)	KB-3-1 tox inconclusive, KB-V1 cytotox 16µM, MCF10A rereplic inconclusive
COc1ccc(NC(=O)Cn2ncc(Cl)c(Cl)c2=O)cc1S(=O)(=O)N1CCOCC1	SW480 rerep 4.6µM, MCF10A rereplic 4.1µM
Cc1ccccc1CCNC(=O)c1ccc(Cl)c(S(=O)(=O)N2CC(C)OC(C)C2)c1 (stereo unspecified)	KB-3-1 tox 5.2µM, KB-V1 cytotox 1.8µM, MCF10A rereplic inconclusive
Cc1cc(C)cc(NC(=O)c2cc(S(=O)(=O)NCCC3=CCCCC3)ccc2F)c1	KB-V1 cytotox inconclusive (no result: SW480 rerep, DRD3 antagonist, MCF10A rereplic)
C(=C\c1c[nH]c2ccccc12)/c1nccc2ccccc12	none (no result: SW480 rerep, DRD3 antagonist, MCF10A rereplic, D3 ag)
Fc1ccc(-c2nc(-c3cccs3)[nH]c2-c2ccc(F)cc2)cc1	DRD3 antagonist inconclusive, KB-3-1 tox 18µM, KB-V1 cytotox 16µM, MCF10A rereplic inconclusive
O=C(Oc1ccc2[nH]cc(CCN3C(=O)c4ccccc4C3=O)c2c1)c1ccco1	MCF10A rereplic 11.6µM
C#CCOc1ccc(C2C(C(=O)OC)=C(C)NC3=C2C(=O)c2ccccc23)cc1OCC (stereo unspecified)	none (no result: SW480 rerep, DRD3 antagonist, MCF10A rereplic)
COc1ccc(-n2c(-c3ccc(Br)cc3)c[n+]3c2CCC3)cc1	KB-3-1 tox 4.1µM, MCF10A rereplic inconclusive
OCC[C@@H]1C[C@H](O)[C@@H](O)[C@]2(OCc3ccc(CO)cc32)O1	DRD3 antagonist -63.6 (no result: SW480 rerep, MCF10A rereplic)
Cc1ccc2nc(-c3ccc(NC(=O)Cc4cccs4)cc3)[nH]c2c1	SW480 rerep inconclusive, MCF10A rereplic inconclusive
CCC(=O)Nc1ccc(S(=O)(=O)NCCc2ccccc2)cc1	KB-V1 cytotox inconclusive
CCOc1ccc(Nc2nc3cc(Cl)c(Cl)cc3nc2-n2nc(C)cc2C)cc1	KB-3-1 tox inconclusive, KB-V1 cytotox inconclusive (no result: SW480 rerep, DRD3 antagonist, MCF10A rereplic)
Cc1ccc(CNC(=O)CSc2nc3ccsc3c(=O)n2-c2ccc(C(=O)O)cc2)cc1	none (no result: SW480 rerep, DRD3 antagonist, KB-3-1 tox, KB-V1 cytotox, MCF10A rereplic)
O=C(NCc1ccco1)c1ccc2c(=O)n(CCC3=CCCCC3)c(=O)[nH]c2c1	none
CCOC(=O)c1sc(NC(=O)CN(CC(C)C)CC(C)C)c(C(=O)OCC)c1C	KB-3-1 tox inconclusive, KB-V1 cytotox 21µM, MCF10A rereplic inconclusive
Cc1c(Cl)cccc1NC(=O)CSc1ncnc2c1cnn2CCc1ccccc1	MCF10A rereplic 10µM
COCc1nnc(NC(=O)c2ccc(S(=O)(=O)N3CCCc4ccccc43)cc2)o1	SW480 rerep inconclusive, KB-3-1 tox inconclusive, KB-V1 cytotox inconclusive, MCF10A rereplic 16µM
O=C(N/N=C/C(Br)=C/c1ccccc1)c1cc(-c2ccco2)[nH]n1	KB-3-1 tox inconclusive, KB-V1 cytotox inconclusive, MCF10A rereplic 7.3µM
CCN(c1ccccc1)S(=O)(=O)c1ccc(Cl)c(C(=O)NC2CCN(Cc3ccccc3)CC2)c1	DRD3 antagonist inconclusive, KB-3-1 tox inconclusive, MCF10A rereplic inconclusive
Cn1c(NCc2ccccc2)nc2c1c(=O)n(Cc1ccc(Br)cc1)c(=O)n2C	MCF10A rereplic inconclusive
Clc1ccc(-c2nc3ncccn3c2Nc2ccc3c(c2)OCO3)cc1	MCF10A rereplic inconclusive
CC(CC(=O)Nc1ccc(Cl)c(S(=O)(=O)N2CCOCC2)c1)c1ccccc1 (stereo unspecified)	KB-3-1 tox 4.61µM, KB-V1 cytotox 2.06µM, MCF10A rereplic inconclusive
O=[N+]([O-])c1cccc(COc2cccc(CN3CCCCC3)c2)c1	DRD3 antagonist -77
Cc1cc(NC(=O)COC(=O)c2ccc(S(=O)(=O)N3CCCC3)cc2)no1	none
COC(=O)C1CCN(CCCOc2ccc(CN3CCN(c4ccc([N+](=O)[O-])cc4)CC3)cc2)CC1	DRD3 antagonist inconclusive, D3 ag 32
O=S(=O)(Nc1ccc(-c2csc(-c3ccccc3)n2)cc1)c1ccc(F)cc1	KB-3-1 tox inconclusive, KB-V1 cytotox inconclusive, MCF10A rereplic 16µM
O=C(/C=C/c1ccco1)N(Cc1ccccc1)C1CCS(=O)(=O)C1 (stereo unspecified)	SW480 rerep 14.6µM
Cc1ccc2[nH]c3c(c2c1)CN(C(=O)CN1CCCc2ccccc21)CC3	SW480 rerep inconclusive, MCF10A rereplic 23.1µM
Cc1ccc(CCNC(=O)CCNS(=O)(=O)c2ccc3c(c2)oc(=O)n3C)cc1	none
Cn1c(-c2ccccc2)c(C(=O)CCl)c2ccccc21	SW480 rerep inconclusive, DRD3 antagonist -51.3, KB-3-1 tox inconclusive, KB-V1 cytotox inconclusive, MCF10A rereplic inconclusive
Cc1ccc(Cc2c(-c3ccc(F)cc3)nc3cc(C)ccn23)cc1	DRD3 antagonist -68 (no result: SW480 rerep, MCF10A rereplic)
COc1cc2nc(=S)n3[nH]c(CCn4nc(C)cc4C)nc3c2cc1OC	SW480 rerep 13µM, DRD3 antagonist inconclusive, KB-3-1 tox inconclusive, KB-V1 cytotox inconclusive
Fc1ccc(-c2csc(-c3ccncc3)n2)cc1	none
Cc1[nH]n(-c2ccccc2)c(=O)c1/C=N/N1C(=O)c2cccc3cccc(c23)C1=O	SW480 rerep inconclusive, KB-3-1 tox inconclusive, KB-V1 cytotox 7.31µM
O=S(=O)(Cc1cc(Sc2ccc(Cl)cc2)nc(-c2ccccc2)n1)c1ccccc1	none
COC(=O)c1ccc(/C(O)=C(\C#N)c2nc3ccccc3s2)cc1	KB-V1 cytotox 8.2µM
COc1ccc(CNc2nc(SCc3ccc(Cl)cc3)nc3ccccc23)cc1	none (no result: SW480 rerep, DRD3 antagonist, KB-3-1 tox, KB-V1 cytotox, MCF10A rereplic)
N#CC1=C(N)Oc2cc(N)ccc2C1c1ccccc1Cl (stereo unspecified)	SW480 rerep inconclusive, KB-3-1 tox inconclusive, MCF10A rereplic inconclusive
O=[N+]([O-])c1ccc2[nH]c(O)c(N=Nc3ccc(F)cc3)c2c1	SW480 rerep inconclusive, MCF10A rereplic inconclusive
Cc1ccc(S(=O)(=O)N2C(=O)CCC2C(=O)Nc2ccc3c(c2)OCCO3)cc1 (stereo unspecified)	DRD3 antagonist -65.5
CC(C)C(=O)NC(C)C(c1cccs1)N1CCN(c2ccccc2)CC1 (stereo unspecified)	KB-V1 cytotox 13µM
CC1CCN(C2CCN(S(=O)(=O)c3ccc(F)cc3)CC2)CC1	none
COc1ccc(-[n+]2c(C)cc(/C=C3\Sc4ccccc4N3C)cc2C)cc1	SW480 rerep 18µM, KB-3-1 tox inconclusive, KB-V1 cytotox inconclusive, MCF10A rereplic inconclusive
O=c1ccc2cc3c(-c4ccccc4)coc3cc2o1	KB-3-1 tox 18µM, KB-V1 cytotox 6.5µM, MCF10A rereplic 23µM
